Compound activity as filed in PubChem.
Hits are enriched below; roughly 2.1% of the tested compounds scored in any of these assays.
PvdQ inh = P. aeruginosa PvdQ acylase inhibitors, primary screen, biochemical, fluorescence, plate reader and imaging, single point. PvdQ acylase [Pseudomonas aeruginosa LESB58]. purified PvdQ acylase. inhibition, % at 10 µM. actives 0.063% (n = 340,000). AID 488965, 2010; in the data active = inhibition above about 30%, passing the limit was not always enough;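 also: 0% = vehicle neutral wells and 100% = reference inhibitor wells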
ARNT TACC3 PPI = disruptors of ARNT/TACC3 protein interaction, primary screen, biochemical, AlphaScreen, single concentration. Transforming acidic coiled-coil-containing protein 3 (Homo sapiens), Q9Y6A5. AlphaScreen His-ARNT PAS-B/GST-TACC3 binding, luminescence; TACC3 fragment carries E629A point mutation. inhibition, % at 9.99 µM. actives 0.66% (n = 390,000). AID 623870, 2012;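 active = mean inhibition of replicates at least 50% and at least half of replicates each reaching 50%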;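 also: 0% = complete ARNT plus TACC3 wells and 100% = ARNT alone without TACC3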
Ecoli rRNA inh = reduced GFP signal of wild-type E. coli, primary screen, bacterial rRNA inhibitor project, GFP/RFP fluorescence, OD600, single point | E. coli WT GFP vs humanized-ribosome RFP mutants, 24 h; hits give low values; DMSO median 0, no signal -100 | GFP signal change (wild-type ribosome), % (concentration not given with the values) | actives 1.6% (n = 350,000) | AID 720706, 2013;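 active = significant combined selectivity score with lowered wild-type GFP, culture density cut under 30%, mutant RFP and density less affected; inactive = any of these conditions unmet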
CFTR F508del cor = F508del CFTR correction, initial screen, CFBE line, single point | AID 720511, 2013 | actives 0.36% (n = 350,000) | CFBE cells, YFP halide quenching; stimulated with forskolin plus potentiator P3; % fluorescence drop versus neutral controls | activity (quench increase), % at 7.58 µM;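 active = mean added fluorescence quench of at least 8% versus neutral control, with both replicates also reaching 8%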;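 also: cells transiently co-express mutant CFTR-F508del with the halide-sensitive YFP; corrector assay measuring rescue of mutant channel to the surface after 24 h compound exposure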
ERAP1 HTS inh = human ERAP1 aminopeptidase inhibitors, primary screen, biochemical, single point, plate reader | Endoplasmic reticulum aminopeptidase 1 (Homo sapiens), Q9NZ08 | actives 0.15% (n = 340,000) | inhibition, % at 10.7 µM | AID 652197, 2013 | recombinant ERAP1, Leu-AMC fluorescence, 60 min;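 active = mean replicate inhibition of at least 30%, or all replicates individually reaching that 30% level; inactive = mean below 30% and not every replicate reaching it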;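 also: 0% = neutral control wells and 100% = L-leucinethiol positive control wells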
Target sequence (Q9NZ08 whole entry, looked up): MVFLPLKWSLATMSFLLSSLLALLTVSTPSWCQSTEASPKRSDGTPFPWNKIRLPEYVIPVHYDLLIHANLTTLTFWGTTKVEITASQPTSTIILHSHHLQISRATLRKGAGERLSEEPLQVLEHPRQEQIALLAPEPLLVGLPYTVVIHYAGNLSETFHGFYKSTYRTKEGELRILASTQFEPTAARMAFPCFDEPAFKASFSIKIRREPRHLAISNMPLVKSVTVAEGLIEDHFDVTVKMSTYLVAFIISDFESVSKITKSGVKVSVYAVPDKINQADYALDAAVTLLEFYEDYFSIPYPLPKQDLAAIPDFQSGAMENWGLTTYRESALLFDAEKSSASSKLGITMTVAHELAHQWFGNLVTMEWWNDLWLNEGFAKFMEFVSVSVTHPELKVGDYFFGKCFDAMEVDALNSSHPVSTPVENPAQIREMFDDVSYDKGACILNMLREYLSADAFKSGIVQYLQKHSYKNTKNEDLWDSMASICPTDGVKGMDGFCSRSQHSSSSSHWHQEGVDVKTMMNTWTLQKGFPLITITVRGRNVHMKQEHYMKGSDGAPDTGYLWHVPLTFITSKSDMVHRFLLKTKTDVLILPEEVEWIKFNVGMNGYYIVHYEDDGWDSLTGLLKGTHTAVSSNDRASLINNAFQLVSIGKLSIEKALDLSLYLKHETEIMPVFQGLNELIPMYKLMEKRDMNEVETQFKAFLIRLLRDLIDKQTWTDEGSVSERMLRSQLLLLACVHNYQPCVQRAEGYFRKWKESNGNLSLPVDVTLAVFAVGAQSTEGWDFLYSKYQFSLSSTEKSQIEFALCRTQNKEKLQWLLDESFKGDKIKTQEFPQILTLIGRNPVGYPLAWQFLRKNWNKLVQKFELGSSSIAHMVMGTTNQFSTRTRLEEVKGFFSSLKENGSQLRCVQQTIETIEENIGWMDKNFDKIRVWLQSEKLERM
* hit, by the source's call; nt = no result given; ! = not confirmed by another sample.

SMILES | PvdQ inh | ARNT TACC3 PPI | Ecoli rRNA inh | CFTR F508del cor | ERAP1 HTS inh
CC1CCCC(C)N1CCCNC(=O)c1cc2c(s1)-c1ccccc1OC2 (stereo not given) | 0.1 | 2.1 | -0.3 | 1.1 | 32.1*
CO[C@H]1CN(C)C(=O)c2ccc(NC(=O)Nc3cc(F)ccc3F)cc2OC[C@H](C)N(C)C[C@@H]1C | nt | nt | 0.8 | -1.6 | -2.5
NS(=O)(=O)c1ccc(CCNc2nn3c(-c4cccc(OC(F)(F)F)c4)cnc3s2)cc1 | nt | nt | -15.9 | 13.7* | 2.4
O=S(=O)(CCSc1nc2ccccc2o1)c1nc2ccccc2s1 | -9.8 | 0.2 | -32.0*! | -0.7 | -2.1
CC(=O)Nc1nc(=O)c2ccccc2s1 | -6.7 | 0.2 | 2.2 | -0.9 | 33.5*
O=c1c(CO)cc(CO)cc(CO)c1O | -11.6 | 74.3* | -6.4 | 0.8 | -1.1
Cc1ccccc1Nc1nnc(SCC2CCCCO2)s1 (stereo not given) | -2.3 | nt | -22.1* | nt | 8.3
C[C@@H]1CCCCO[C@@H](CN(C)S(=O)(=O)c2cn(C)cn2)[C@@H](C)CN([C@@H](C)CO)C(=O)c2cc(NC(=O)C3CCCCC3)ccc2O1 | nt | -2.2 | 1.4 | 0.0 | -2.3
Cc1ccc(OCC(=O)Nc2ccc3c(c2)ncn3C)cc1 | -1.1 | 6.9 | 0.2 | 22.0* | 1.9
CCn1cc(Br)c(C(=O)Nc2ccc(C(=O)OC(C)C)cc2)n1 | -9.0 | 0.3 | -21.4* | -1.5 | 12.4
O=C(N/N=C/c1c(O)n(Cc2ccco2)c(=O)[nH]c1=O)c1ccccc1 | -11.6 | 62.5* | nt | 3.5 | -0.3
CN1c2ccc(-c3ccc(F)cc3)cc2[C@H]2[C@H](CCN2S(=O)(=O)c2cccc(F)c2)[C@@H]1CO | nt | 1.8 | -1.1 | 13.6* | -1.1
C[C@H]1CCCCO[C@@H](CN(C)C(=O)C2CCCCC2)[C@@H](C)CN([C@@H](C)CO)C(=O)c2cc(NC(=O)Nc3ccc(C(F)(F)F)cc3)ccc2O1 | nt | 6.6 | 0.2 | 10.4* | 0.3
COc1ccc(CN(C)C[C@H]2OCCCC[C@H](C)Oc3ccc(NC(=O)Nc4ccc(C(F)(F)F)cc4)cc3C(=O)N([C@H](C)CO)C[C@H]2C)cc1 | nt | 21.2 | 6.2 | 8.7* | -1.2
O=C(NCc1ccccc1Cl)c1cc(=O)[nH]c2ccccc12 | -21.2 | -16.5 | 15.2 | 2.5 | 48.3*
COc1ccc(-c2cc(C(F)(F)F)nc(S(=O)(=O)CCCC(=O)Nc3cccnc3Cl)n2)cc1OC | -13.8 | -11.0 | 11.9 | 1.8 | 49.5*
O=c1[nH]cnc2c1c(-c1ccccc1)cn2-c1ccccc1 | -16.7 | 8.5 | -30.5* | 1.3 | 0.4
Oc1cccc(NC(=S)N=Nc2c(O)[nH]c3ccc(Br)cc23)c1 | -2.4 | 24.4 | -37.2* | 0.1 | -0.9
COc1ccc(/C=N/Nc2nc3ccccc3o2)cc1O | 4.3 | 44.3* | nt | nt | nt
COCCN(Cc1cc2cc3c(cc2nc1Cl)OCO3)C(=O)Nc1ccc(OC)cc1 | -9.0 | nt | 17.0 | -0.7 | 5.3
CN(C)c1cc(C(F)(F)F)nc(-c2ccccn2)n1 | 4.8 | -11.2 | nt | nt | nt
O=C(CCc1c[nH]c2ccccc12)Nc1ccc(Nc2cccnc2)cc1 | nt | nt | -30.3* | -0.4 | 3.0
CN(C)CCN(C(=O)c1ccc2c(c1)CCCC2)c1nc2c(F)cccc2s1 | -4.7 | 17.1 | -17.9* | 1.8 | 2.7
O=C(C[C@H]1CC[C@H]2[C@@H](COC[C@H](O)CN2CC2CCOCC2)O1)NCc1ccc(Cl)cc1 | nt | -1.2 | -0.6 | 1.5 | -2.2
Cc1ccc2oc(=O)cc(CN3CC(C)OC(C)C3)c2c1 (stereo not given) | -0.5 | 1.6 | 2.9 | -1.1 | 1.8
SMILES | PvdQ inh | ARNT TACC3 PPI | Ecoli rRNA inh | CFTR F508del cor | ERAP1 HTS inh
CCCNC(=O)Nc1ccc2c(c1)C(=O)N(C)[C@@H]1CC[C@H](CC(=O)NCc3ccccc3)O[C@@H]1CO2 | nt | nt | -3.0 | 0.3 | 0.8
COc1ccccc1NS(=O)(=O)c1cccc(C(=O)N/N=C/c2ccc(C)o2)c1 | 4.9 | nt | 1.8 | -2.0 | 0.7
C[C@H](CO)N1C[C@H](C)[C@H](CN(C)C(=O)Nc2ccccc2)OCCCC[C@H](C)Oc2ccc(NC(=O)C3CCCCC3)cc2C1=O | nt | -0.6 | 1.8 | 0.6 | 1.7
Oc1ccccc1/C=N/Nc1ccccc1 | -8.7 | 9.9 | -27.5 | -4.6 | -2.4
Cc1ccccc1NC(=S)c1nc2ccccc2[nH]1 | 7.5 | 48.8* | nt | nt | 4.7
O=C(C[C@@H]1C=C[C@H](NC(=O)Nc2ccccc2F)[C@@H](CO)O1)NCc1ccc(Cl)cc1 | nt | nt | 1.4 | 3.2 | 0.2
C[C@@H]1CN([C@H](C)CO)C(=O)CCCn2cc(nn2)CO[C@H]1CN(C)Cc1cccnc1 | nt | -0.6 | 2.4 | 0.3 | -1.0
N#C[C@H]1[C@@H](c2ccc(C3=CCCCC3)cc2)[C@H](CO)N1C(=O)CN1CCOCC1 | nt | 17.3 | 4.6 | 0.5 | -2.0
Oc1ccc(NC(=S)N=Nc2c(O)[nH]c3ccc(Br)cc23)cc1 | -9.1 | 24.3 | -23.3* | -1.2 | -1.6
C[C@H]1CCCCO[C@H](CN(C)C(=O)CCC(F)(F)F)[C@@H](C)CN([C@@H](C)CO)C(=O)c2cc(NC(=O)CCCN(C)C)ccc2O1 | nt | -8.9 | 2.1 | -2.6 | nt
CC(C)Cc1ccc(S(=O)(=O)Nc2ccc3[nH]c(=O)[nH]c3c2)cc1 | -7.8 | -2.7 | -25.5* | -2.5 | 0.0
Clc1cccc(Cl)c1CN1CCN(c2ncccn2)CC1 | -12.7 | -19.5 | -21.5 | -9.0 | -1.8
O=C(N/N=C\c1c(O)ccc2ccccc12)c1ccc(O)cc1 | 20.6 | 9.1 | -34.2 | -6.6 | -5.6
COc1ccc2[nH]c(C(=O)N/N=C/c3ccc(OC)c(O)c3)cc2c1 | 1.7 | -1.7 | -42.5 | 11.2* | 0.5
CCOC(=O)[C@H]1[C@H]2COc3ccc(C)cc3[C@@H]2N2C(=O)c3ccc(Cl)cc3NC(=O)[C@@]12C | -11.0 | -1.8 | -12.9 | 2.2 | -1.7
O=C(CSc1cn[nH]n1)Nc1cccc(C(=O)O)c1 | -1.0 | nt | 7.0 | -0.8 | 32.4*
CO[C@H]1CN(C)C(=O)c2ccc(NS(C)(=O)=O)cc2OC[C@@H](C)N(Cc2nccs2)C[C@H]1C | nt | -0.8 | -1.2 | 2.4 | -2.0
CCNC(=S)N1CCN(c2ccccc2OCC)CC1 | 0.2 | nt | nt | nt | nt
O=C(CSc1ccccc1)N1CCc2ccccc21 | 3.5 | 13.7 | nt | nt | nt
CCC1(C)Cc2ccccc2-c2nc[nH]c(=O)c21 (stereo not given) | -12.0 | -5.8 | -12.3 | 8.6* | 2.3
O=C(O)C1CC2CCC1CC2 (stereo not given) | -11.7 | 0.1 | 13.3 | 3.4 | 4.5
C[C@H](NC(=O)C[C@H]1C=C[C@@H](NC(=O)C2CC2)[C@@H](CO)O1)c1ccccc1 | nt | 10.1 | 1.8 | 1.2 | -0.7
